Laboratory results as given in PubChem BioAssay (NCI).
Compounds without any hit were thinned out: in the full panel of roughly 83,000, 20% have a hit.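 Method: cells in 96-well plates; compound added at one concentration; 48 h incubation; percent growth measured; values under 10 scored active.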 Values without a mark were called inactive. The source made the active and inactive calls.

Columns and labels:
Assay in all cases: NCI-60 one-dose screen, 48 h (100 = growth as untreated, 0 = no growth, -100 = all killed)
Conditions in all cases: 10 µM unless noted
NCI-H23 lung = tested on: NCI-H23 lung
NCI-H226 lung = tested on: NCI-H226 lung
NCI-H322M lung = tested on: NCI-H322M lung
HOP-62 NSCLC = tested on: HOP-62 NSCLC
NCI-H460 lung = tested on: NCI-H460 lung
HOP-92 NSCLC = tested on: HOP-92 NSCLC
NCI-H522 lung = tested on: NCI-H522 lung
A549/ATCC NSCLC = tested on: A549/ATCC NSCLC
786-0 renal = tested on: 786-0 renal
COLO 205 colon = tested on: COLO 205 colon

| SMILES | growth (NCI-H23 lung) | growth (NCI-H226 lung) | growth (NCI-H322M lung) | growth (HOP-62 NSCLC) | growth (NCI-H460 lung) | growth (HOP-92 NSCLC) | growth (NCI-H522 lung) | growth (A549/ATCC NSCLC) | growth (786-0 renal) | growth (COLO 205 colon) |
| --- | --- | --- | --- | --- | --- | --- | --- | --- | --- | --- |
| COc1ccc2[nH]c(-c3ccccc3)c(C=C(C#N)C#N)c2c1 | 23.4% | 55.1% | 59.1% | 37.4% | 15.3% | -7.8% (active) | -18.4% (active) | 37% | 33.9% | 38.2% |
| COC(=O)/C=C1\SC(=Nc2ccc(F)cc2)N(CCc2c[nH]c3ccccc23)C1=O | 85.3% | 91.2% | 101% | 104% | 104% | 106% | 68.3% | 79% | 104% | 126% |
| CCCCCCC/C=C/[C@H]1O[C@]23C(=O)C[C@@]4(C[C@@H](OC5OC(CO)C(O)C(O)C5O)C[C@@H]4[C@H]2C=C1C)OC3=O (stereo not given in full) | 40.8% | 65.2% | 56.2% | 17.3% | 49% | 59% | -44.7% (active) | 62.2% | 5.03% (active) | 35.9% |
| Nc1c(C(=O)Nc2cccc3ccccc23)sc2nc3c(cc12)CCCCC3 | 44.8% | 72.7% | 51.3% | 38.9% | 9.6% (active) | 63.2% | 0.413% (active) | 19.3% | 30.5% | 2.61% (active) |
| COc1cc(-c2csc(NC(=O)Nc3cc(Cl)cc(Cl)c3)n2)cc(OC)c1OC | 23.7% | 27.5% | -42.1% (active) | -64.8% (active) | -61.6% (active) | -14.3% (active) | 37.5% | -45.9% (active) | -29.2% (active) | 5.56% (active) |
| Cc1cnc(SCc2ccc(Cl)cc2)[nH]c1=S | 94.8% | 111% | 89.5% | 94.2% | 113% | 105% | 78.7% | 94.4% | 92.8% | 121% |
| COc1ccc2c(c1)OC13Oc4cc(OC)ccc4C=C1CCCCC3=C2 | 91.6% | 88.4% | 105% | 99.3% | 94.4% | 80.7% | 66.2% | 73.8% | 87.2% | 101% |
| C=C(C)[C@@H]1CC[C@]2(C(=O)OCCCC[P+](c3ccccc3)(c3ccccc3)c3ccccc3)CC[C@]3(C)[C@H](CC[C@@H]4[C@@]5(C)CC[C@H](OC(=O)C(Cl)Cl)C(C)(C)[C@@H]5CC[C@]43C)[C@@H]12 | -16.5% (active) | -78.5% (active) | 2.79% (active) | -0.785% (active) | -41.1% (active) | -67.4% (active) | -38.3% (active) | 0.629% (active) | -77.9% (active) | -74.4% (active) |
| Nc1c(C(=O)Nc2cccc3ccccc23)sc2nc3c(cc12)COCC3 | 63.1% | 98% | 82.4% | 39.9% | 31.1% | 61.1% | 26.4% | 50.9% | 38.6% | 58.7% |
| CN1CCN(S(=O)(=O)O[C@@H]2C(=O)N(c3cc4c5ccccc5ccc4c4ccccc34)[C@H]2c2ccc(F)cn2)CC1 | 90.6% | 91.2% | 87.4% | 86.6% | 98% | 65.3% | 70.3% | 83.4% | 79.8% | 96.7% |
| COc1ccc2nc(-c3ccc(Cl)cc3)cc(-c3nnc(SCC(=O)Nc4ccc(/C(C)=N\O)cc4)o3)c2c1 | 2.74% (active) | 22.8% | 57.4% | 60% | -31.2% (active) | 19.1% | 9.31% (active) | -9.66% (active) | 25.9% | 56.1% |
| C=C1C(=O)O[C@H]2[C@H]1CCC(/C=N/c1ncc(Br)cc1N)=C\CC[C@@]1(C)O[C@@H]21 | 49.2% | 51.9% | 85.3% | 67.3% | 58.3% | -15.2% (active) | -51.7% (active) | 57.4% | -13.9% (active) | -60% (active) |
| O=c1[nH]c(-c2cccc(F)c2)cc2cc(F)ccc12 | 45.9% | 96.3% | 59.1% | 31.9% | 13.9% | 70.7% | 11.3% | 25.6% | 44.2% | -2.11% (active) |
